High-throughput results from PubChem BioAssay.
A selection: hits, their analogues and other compounds. The true share with any hit is near 1.4%.
CD11b adhes inh = inhibitors of CD11b/CD18 adhesion to fibrinogen, primary screen, K562 cells, luminescence | Integrin beta-2 (Homo sapiens) + Integrin alpha-M (Homo sapiens), P05107+P11215 | ATPlite luminescence; Mn2+ added to activate the integrin | inhibition, % at 10 µM | 0.54% of 93,000 active | AID 1497, 2009;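 active = primary inhibition of 50% or more at 10 µM, then 40% or more on retest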
Target sequence (P05107 whole entry, looked up, other chains not shown): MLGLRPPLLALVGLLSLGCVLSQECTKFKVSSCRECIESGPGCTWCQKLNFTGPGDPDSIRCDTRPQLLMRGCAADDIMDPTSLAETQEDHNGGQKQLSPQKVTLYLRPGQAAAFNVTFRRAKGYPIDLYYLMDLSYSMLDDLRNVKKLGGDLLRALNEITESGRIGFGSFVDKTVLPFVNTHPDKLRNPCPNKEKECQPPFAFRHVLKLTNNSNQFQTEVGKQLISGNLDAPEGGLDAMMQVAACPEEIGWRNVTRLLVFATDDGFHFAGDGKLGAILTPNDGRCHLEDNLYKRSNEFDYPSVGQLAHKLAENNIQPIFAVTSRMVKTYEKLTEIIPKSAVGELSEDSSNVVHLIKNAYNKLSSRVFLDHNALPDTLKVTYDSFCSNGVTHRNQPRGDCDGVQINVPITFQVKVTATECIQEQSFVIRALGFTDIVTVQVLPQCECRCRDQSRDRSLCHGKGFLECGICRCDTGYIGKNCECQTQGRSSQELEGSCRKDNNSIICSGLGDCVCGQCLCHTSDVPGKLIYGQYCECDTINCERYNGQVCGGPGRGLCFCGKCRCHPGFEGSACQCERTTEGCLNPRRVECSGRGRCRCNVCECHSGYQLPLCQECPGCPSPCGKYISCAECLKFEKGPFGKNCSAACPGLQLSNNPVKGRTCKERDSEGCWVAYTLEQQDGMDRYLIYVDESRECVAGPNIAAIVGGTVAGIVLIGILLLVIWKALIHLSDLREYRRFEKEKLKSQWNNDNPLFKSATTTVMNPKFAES
GALR2 agonist = GALR2 receptor agonists, primary screen, cell-based. Galanin receptor type 2 (Homo sapiens), O43603. GALR2-expressing cells, agonist activation read-out. activation, % (no concentration beside the values). 0.48% of 140,000 active. AID 803, 2007; in the data active = activation above about 5%, passing the limit was not always enough
GALR2 blocker = GALR2 antagonists in receptor-expressing cells, primary screen | antagonist mode | inhibition, % at 4 µM | 0.39% of 140,000 active; in the data active = inhibition above about 27%;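 note: cells stimulated with galanin 1-16 at roughly its EC80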
S1P2 blocker = human S1P2 receptor antagonists, primary screen, cell-based; AID 736, 2007; 0.21% of 97,000 active; cell-based S1P2 antagonist assay, inhibition at 5 uM; Sphingosine 1-phosphate receptor 2 (Homo sapiens), O95136; inhibition, % at 5 µM; in the data active = inhibition above about 45%;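 note: CRE beta-lactamase reporter cells expressing human S1P2 stimulated with S1P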
Mac1 fbg enh = enhancers of CD11b/CD18 adhesion to fibrinogen, primary screen, K562 cells, luminescence; Integrin beta-2 (Homo sapiens) + Integrin alpha-M (Homo sapiens), P05107+P11215; ATPlite luminescence; activation, % at 10 µM; 0.07% of 93,000 active; AID 1499, 2009;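 active = 10 µM primary screen giving 50% or more activity, confirmed by 40% or more on retest at that dose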
S1P2 ag = S1P2 receptor agonists, primary screen, cell-based. S1P2-expressing cell line, agonist reporter read-out. activation, % at 4.5 µM. AID 729, 2007. 0.46% of 97,000 active. Sphingosine 1-phosphate receptor 2 (Homo sapiens), O95136; in the data active = activation above about 16%
Hits are given with their value; – = inactive; · = not tested or not shown; ! = not confirmed by another sample.

SMILES | CD11b adhes inh | GALR2 agonist | GALR2 blocker | S1P2 blocker | Mac1 fbg enh | S1P2 ag
Cc1ccc(CSc2nc3ncccc3[nH]2)cc1 | · | – | – | – | · | –
CCOc1ccc(C(=O)Nc2cccc(-c3nc4cccnc4o3)c2)cc1Cl | – | – | – | – | 55 | –
O=[N+]([O-])c1cc(Br)c(O)c(/C=N/Nc2nnnn2-c2cccc3ccccc23)c1 | 88.0 | – | – | – | – | –
N#C/C(=N\O)c1nc(-c2ccccc2)cs1 | 65.9! | – | – | – | – | –
Cc1cccc(C(=O)NC2CC3CCCC(C2)N3C(=O)NC2CCCCC2)c1 (stereo not drawn) | – | – | – | – | – | 66.1
COc1ccc(-c2oc3ncn4nc(COc5ccccc5)nc4c3c2-c2ccc(OC)cc2)cc1 | – | – | – | – | – | –
CC(C)C(CCNC(=O)CN1C(=O)c2ccccc2C1=O)c1ccco1 (stereo not drawn) | – | – | – | – | – | –
COc1cc(C2C(C#N)=C(N)Oc3c2ccc2ccccc32)ccc1OCC(=O)Nc1ccccc1C (stereo not drawn) | · | – | – | – | · | –
N#C/C(=C/c1ccc(N2CCOCC2)o1)c1ccc(Br)cc1 | – | – | – | – | – | –
N#C/C(=C\c1c[nH]c2ccccc12)C(=O)Nc1ncc(Cc2ccc(Cl)cc2Cl)s1 | – | 6.4 | – | · | – | ·
Cc1ccccc1NC(=O)CSc1nc2n(n1)CCCCC2 | · | – | – | · | · | ·
CCN(Cc1nc2ccccc2c(=O)[nH]1)Cc1nc2cc(OC)c(OC)cc2c(=O)[nH]1 | · | – | – | – | · | 17.6
CCc1nc(SCc2nc3ccccc3[nH]2)c2oc3ccccc3c2n1 | – | – | – | – | – | 35.9
O=C(Cn1c(=O)oc2cc(S(=O)(=O)N3CCCCCC3)ccc21)NC1CCCCCCC1 | – | – | – | – | – | –
CCCc1cc(-c2[nH]ncc2-c2ccc3c(c2)OCCCO3)c(O)cc1OC | – | – | – | – | – | –
CCOC(=O)c1ccc(NC(=O)COc2cc(=O)n(CC)c3ccccc23)cc1 | – | – | – | – | – | –
N#CC(=C1CCCC1)c1nc(-c2ccccc2)cs1 | · | – | – | – | · | –
O=C(OCCN1C(=O)c2ccccc2C1=O)c1cc(S(=O)(=O)N2CCOCC2)ccc1F | – | – | – | – | – | 18.3
Cc1cccn2c(=O)c(/C=C(\C#N)C(=O)NC3CCS(=O)(=O)C3)c(N3CCC(C(N)=O)CC3)nc12 (stereo not drawn) | – | 6.3 | – | · | – | ·
COc1ccc(C(=O)Nn2cnnc2)c(OC)c1 | – | – | – | – | – | –
CCOC(=O)C1=C(C)Nc2sc(C(=O)c3ccc(OC)cc3)c(N)c2C1c1ccc(C(=O)OC)cc1 (stereo not drawn) | · | 5.6 | – | · | · | ·
CCn1c(SCc2nc(-c3ccc(Cl)cc3)no2)nnc1-c1ccco1 | 58.4 | – | – | – | – | –
COc1ccc2c(c1)c1ncn(Cc3ccco3)c(=O)c1n2C | · | – | – | – | · | 19.2
CCOc1ccc(S(=O)(=O)N(CC(=O)N/N=C/c2ccc(-c3ccc([N+](=O)[O-])cc3)o2)c2ccccc2)cc1 | · | – | – | 61.1 | · | –
COc1cccc(/C=N/n2cnc3ccccc32)c1OC | – | – | – | – | – | –
SMILES | CD11b adhes inh | GALR2 agonist | GALR2 blocker | S1P2 blocker | Mac1 fbg enh | S1P2 ag
CCOC(=O)C1=C(C)NC(SCC(=O)Nc2nc(C)cs2)=C(C#N)C1c1cccs1 (stereo not drawn) | – | 22 | – | – | – | 20
Cc1ccc(SCCC(=O)Nc2ccccc2C(=O)NC(C)C)cc1 | – | – | – | · | – | ·
CC(C)(C)C1=CC(=O)C(=O)C(C(C)(C)C)=C1 | · | – | – | · | · | ·
NC(=O)c1cc2ccccc2oc1=NCc1ccccc1 | – | – | – | – | – | –
Cc1ccccc1N(C(=O)Cc1c[nH]c2ccccc12)C(C(=O)NC1CCCCC1)c1ccco1 (stereo not drawn) | · | 6.1 | – | · | · | ·
O=C(NCCc1ccccc1)C(=O)NCC1CCCO1 (stereo not drawn) | – | – | – | – | – | –
Cc1cc(Br)ccc1OCCCCNCCO | – | – | – | – | – | 69.3
CCOC(=O)C1=C(O)/C(=C/c2cc(OC)c(O)c(OC)c2)SC1=Nc1ccc(OC)cc1 | · | 7.3 | – | · | · | ·
Nc1nnnn1/N=C/C(Br)=C/c1ccccc1 | – | – | 30 | 47 | – | –
CCOc1ccc(NC(=O)C(=O)N/N=C\c2ccc(CNS(=O)(=O)c3ccccc3)o2)cc1 | · | 5.7 | – | · | · | ·
Cc1ccc(-n2c(C)c([N+](=O)[O-])c3ccc(O)c(CN(C)C)c32)cc1 | – | – | – | – | – | –
O=C1SC(c2ccccc2)=N/C1=C/c1ccco1 | – | – | – | – | – | 58.7
Cc1ccc2[nH]c3c(NCc4ccco4)ncnc3c2c1 | 76.2 | – | – | – | – | –
COc1ccc(C(=O)c2ccc(N(C)C)cc2)c(OC)c1 | – | – | – | – | – | –
Cc1cccc(-c2noc(CCCOc3ccc(Cl)cc3Cl)n2)c1 | 98.7 | – | – | – | – | –
Cc1ccc(C)c(N(CC(=O)N/N=C/c2ccc(-c3ccc([N+](=O)[O-])cc3)o2)S(=O)(=O)c2ccccc2)c1 | – | – | – | 66.8 | – | –
COc1ccc(O)c(/C=N/Nc2nc(Nc3ccccc3)nc(-n3nc(C)cc3C)n2)c1 | – | – | – | – | – | –
COc1ccc(-c2nn(-c3ccccc3)cc2/C=N/NC(=O)c2ccc(Br)o2)cc1 | · | – | – | 47.1 | · | –
COc1ccc(OC)c(NC(=O)c2cn(C)c(=O)c3cc(OC)c(OC)cc23)c1 | – | – | – | – | – | 33.0
N#C/C(=C/c1ccc(N2CCCCCC2)o1)c1cccc(F)c1 | – | – | – | 50 | – | –
O=C1OCCN1C(=O)[C@H]1[C@H](c2ccc(F)cc2)C(c2ccc(F)cc2)=NN1c1ccc(Br)cc1 | · | 6.7 | – | · | · | ·
CC1CCCN(C(=O)C23CCC(C)(C(=O)C2)C3(C)C)C1 (stereo not drawn) | – | – | – | – | – | –
CCCCC(=O)Nc1nn(CCC)c2nc3ccccc3cc12 | – | – | – | – | – | –
CCOc1ccc(C(=O)Nc2nnn(CC)n2)cc1 | – | – | – | – | – | –
CCNC(=O)NC(C(=O)OC)C12CC3CC(CC(C3)C1)C2 (stereo not drawn) | – | – | – | – | – | –
SMILES | CD11b adhes inh | GALR2 agonist | GALR2 blocker | S1P2 blocker | Mac1 fbg enh | S1P2 ag
O=C(Nc1ccccc1)Nc1cccc(Cl)c1 | – | – | – | – | – | –
COc1cc(/C=N/Nc2nc(Nc3ccc(C)cc3)nc(-n3nc(C)cc3C)n2)cc(OC)c1OC | – | – | – | 47.2 | – | –
COc1ccc(C(=O)Nc2ccc(-c3ccc(NC(=O)c4ccc(OC)cc4)c(OC)c3)cc2OC)cc1 | · | 6.2 | – | · | · | ·
CCOC(=O)c1sc(NC(=O)c2cc(-c3ccccc3C)nc3ccccc23)c(C#N)c1C | 92.7 | – | – | – | – | –
COc1ccc(Br)cc1/C(C)=N/NC1=NCCN1 | 74.4 | – | – | – | – | –
CC1Cc2ccccc2N1C(=O)CSc1nnc(Cc2ccccc2)n1CCc1ccccc1 (stereo not drawn) | – | – | – | – | – | –
COC(=O)c1cccc(S(=O)(=O)N2CCCC2)c1 | · | – | – | · | · | ·
Fc1ccc(NC(=S)Nc2ccc(F)c(Cl)c2)cc1Cl | 91.8 | – | – | – | – | –
